Test results as given in the supplement of paper PMC8728848.
The entries come from a sample that favours the strongest signals as a whole.

Key:
Assay in all cases: glycan array binding signal (z-score within array); higher = stronger binding
Conditions in all cases: glycan notation: IUPAC condensed, linker removed
[1] = target: Fuc(a1-2)Gal(b1-3)GalNAc(b1-4)[Neu5Ac(a2-3)]Gal(b1-4)Glc
Method in brief: (§1)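 Arrays were curated from the Consortium for Functional Glycomics database, 3228 in total, and kept only where the protein sequence was available. Binding is expressed as a within-array Z-score. This score was averaged across arrays of the same protein sequence at different concentrations or buffers and across linkers, and negative values can be read as non-binding.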

[2] = target: Fuc(a1-2)Gal(b1-3)GlcNAc6S
Method in brief: as §1

[3] = target: Fuc(a1-2)[Gal(a1-3)]Gal(b1-3)GlcNAc
Method in brief: as §1

[4] = target: Fuc(a1-2)[Gal(a1-3)]Gal(b1-3)GlcNAc(b1-2)Man(a1-3)[Fuc(a1-2)[Gal(a1-3)]Gal(b1-3)GlcNAc(b1-2)Man(a1-6)]Man(b1-4)GlcNAc(b1-4)[Fuc(a1-6)]GlcNAc
Method in brief: as §1

[5] = target: Fuc(a1-2)[GalNAc(a1-3)]Gal(b1-3)GlcNAc(b1-6)GalNAc
Method in brief: as §1

[6] = target: Fuc(a1-2)[GalNAc(a1-3)]Gal(b1-4)Glc
Method in brief: as §1

[7] = target: Fuc(a1-3)[Gal(b1-4)]GlcNAc(b1-6)[Gal(b1-3)GlcNAc(b1-3)]Gal(b1-4)Glc
Method in brief: as §1

[8] = target: Fuc(a1-3)[Gal3S(b1-4)]Glc
Method in brief: as §1

[9] = target: Fuc(a1-4)GlcNAc
Method in brief: as §1

[10] = target: Gal(a1-3)Gal(b1-3)GlcNAc
Method in brief: as §1

[11] = target: Gal(a1-3)Gal(b1-3)[Fuc(a1-4)]GlcNAc(b1-2)Man(a1-3)[Gal(a1-3)Gal(b1-3)[Fuc(a1-4)]GlcNAc(b1-2)Man(a1-6)]Man(b1-4)GlcNAc(b1-4)GlcNAc
Method in brief: as §1

[12] = target: Gal(a1-3)Gal(b1-4)[Fuc(a1-3)]GlcNAc
Method in brief: as §1

[13] = target: Gal(a1-3)Gal(b1-4)[Fuc(a1-3)]GlcNAc(b1-2)Man(a1-3)[Gal(a1-3)Gal(b1-4)[Fuc(a1-3)]GlcNAc(b1-2)Man(a1-6)]Man(b1-4)GlcNAc(b1-4)GlcNAc
Method in brief: as §1

[14] = target: Gal(b1-3)[Fuc(a1-4)]GlcNAc(b1-2)Man(a1-3)[Gal(b1-3)[Fuc(a1-4)]GlcNAc(b1-2)Man(a1-6)]Man(b1-4)GlcNAc(b1-4)[Fuc(a1-6)]GlcNAc
Method in brief: as §1

[15] = target: Gal(b1-4)GlcNAc(b1-2)Man(a1-6)Man(b1-4)GlcNAc(b1-4)GlcNAc
Method in brief: as §1

[16] = target: Gal(b1-4)GlcNAc(b1-3)Gal(b1-4)GlcNAc
Method in brief: as §1

[17] = target: Gal(b1-4)GlcNAc(b1-3)Gal(b1-4)GlcNAc(b1-2)[Gal(b1-4)GlcNAc(b1-3)Gal(b1-4)GlcNAc(b1-6)]Man(a1-6)[Gal(b1-4)GlcNAc(b1-3)Gal(b1-4)GlcNAc(b1-2)Man(a1-3)]Man(b1-4)GlcNAc(b1-4)[Fuc(a1-6)]GlcNAc
Method in brief: as §1

[18] = target: Gal(b1-4)GlcNAc(b1-3)Gal(b1-4)GlcNAc(b1-3)Gal(b1-4)GlcNAc(b1-3)Gal(b1-4)GlcNAc(b1-3)Gal(b1-4)GlcNAc(b1-2)[Gal(b1-4)GlcNAc(b1-3)Gal(b1-4)GlcNAc(b1-3)Gal(b1-4)GlcNAc(b1-3)Gal(b1-4)GlcNAc(b1-3)Gal(b1-4)GlcNAc(b1-6)]Man(a1-6)[Gal(b1-4)GlcNAc(b1-3)Gal(b1-4)GlcNAc(b1-3)Gal(b1-4)GlcNAc(b1-3)Gal(b1-4)GlcNAc(b1-3)Gal(b1-4)GlcNAc(b1-2)Man(a1-3)]Man(b1-4)GlcNAc(b1-4)[Fuc(a1-6)]GlcNAc
Method in brief: as §1

[19] = target: Gal(b1-4)GlcNAc(b1-6)Gal(b1-4)GlcNAc
Method in brief: as §1

[20] = target: Gal3S(b1-4)[Fuc(a1-3)]Glc6S
Method in brief: as §1

[21] = target: GalNAc(a1-3)Gal
Method in brief: as §1

[22] = target: GalNAc(a1-3)GalNAc(b1-3)Gal(a1-4)Gal(b1-4)GlcNAc
Method in brief: as §1

[23] = target: GalNAc(b1-4)GlcNAc(b1-2)Man
Method in brief: as §1

[24] = target: GalNAc(b1-4)GlcNAc(b1-2)Man(a1-3)[GalNAc(b1-4)GlcNAc(b1-2)Man(a1-6)]Man(b1-4)GlcNAc(b1-4)GlcNAc
Method in brief: as §1

[25] = target: Glc(a1-4)Glc(a1-4)Glc(a1-4)Glc
Method in brief: as §1

[26] = target: GlcNAc(a1-4)Gal(b1-4)GlcNAc
Method in brief: as §1

[27] = target: GlcNAc(a1-4)Gal(b1-4)GlcNAc(b1-3)Gal(b1-4)[Fuc(a1-3)]GlcNAc(b1-3)Gal(b1-4)[Fuc(a1-3)]GlcNAc
Method in brief: as §1

[28] = target: GlcNAc(b1-2)Man(a1-3)[GlcNAc(b1-2)Man(a1-6)]Man(b1-4)GlcNAc(b1-4)GlcNAc
Method in brief: as §1

B1: LF82 (Escherichia coli) (protein)
chain: ADWGPCRTASGDPFIFVTSFTKNIQNPTDNVTGQTYPDFYQWALGDKYSGVCECPSPNPTEARPTLYKTESTLAAGHNSTYFKITNNLEVSTRVYIANVGNVQVPFINKSNSQPGRECDQPTFGWTTGSKGQLSLYIAKPFVGEQNIPQTIIVSVFGTKKENVYSSVPISQVLLSGKVTVTQGCELAAGTSLDIDFGEYQAHDFKGRTGQPPQNVQKIQKELTFNCTNISDGVHIYLSLEGTPNAAYPSAISLGNADVGAVIEDGKGNILKPNDSNSLLEMNPGSLYEYVKRKVTTTITAYPVSTTGKLPAAGDYSGVATMHVELDGGGGGGGGGGATTDLGAKGTLKFSLKISQGHHHHHH
glycan array binding signal (z-score) [1]: 3.03
glycan array binding signal (z-score) [2]: 2.87
glycan array binding signal (z-score) [3]: -0.338
glycan array binding signal (z-score) [4]: 3.84
glycan array binding signal (z-score) [5]: 1.19
glycan array binding signal (z-score) [6]: -0.933
glycan array binding signal (z-score) [7]: -1.03
glycan array binding signal (z-score) [8]: 0.085
glycan array binding signal (z-score) [9]: -0.348
glycan array binding signal (z-score) [10]: -0.354
glycan array binding signal (z-score) [11]: 0.456
glycan array binding signal (z-score) [12]: -1.48
glycan array binding signal (z-score) [13]: 1.79
glycan array binding signal (z-score) [14]: 0.378
glycan array binding signal (z-score) [15]: 4.95
glycan array binding signal (z-score) [16]: -1.12
glycan array binding signal (z-score) [17]: 2.68
glycan array binding signal (z-score) [18]: 3.2
glycan array binding signal (z-score) [19]: -0.202
glycan array binding signal (z-score) [20]: -0.55
glycan array binding signal (z-score) [21]: -0.316
glycan array binding signal (z-score) [22]: -0.744
glycan array binding signal (z-score) [23]: 0.518
glycan array binding signal (z-score) [24]: -0.272
glycan array binding signal (z-score) [25]: 1.21
glycan array binding signal (z-score) [26]: 2.49
glycan array binding signal (z-score) [27]: 3.63
glycan array binding signal (z-score) [28]: -0.657
